# The campaign covered roughly 190,000 compounds. About 810 (0.43%) were called active. This is one part of a sample in which actives are shown more often than they occur. A number with no mark means an inactive call. No stated cut-off is given here; in the data, active means inhibition above about 50%; inactive means the rest.
# Target: Mannose-6-phosphate isomerase (Homo sapiens) (UniProt P34949)
# Assay: inhibitors of human PMI, primary screen, biochemical, fluorescence intensity, coupled assay (AID 1209);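 further: plate controls were DMSO vehicle for no effect and wells lacking substrate for full effect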
# Settings: purified PMI enzyme, at 20 µM, active compounds read high
# Chain of Mannose-6-phosphate isomerase (Homo sapiens) (P34949 whole entry, looked up): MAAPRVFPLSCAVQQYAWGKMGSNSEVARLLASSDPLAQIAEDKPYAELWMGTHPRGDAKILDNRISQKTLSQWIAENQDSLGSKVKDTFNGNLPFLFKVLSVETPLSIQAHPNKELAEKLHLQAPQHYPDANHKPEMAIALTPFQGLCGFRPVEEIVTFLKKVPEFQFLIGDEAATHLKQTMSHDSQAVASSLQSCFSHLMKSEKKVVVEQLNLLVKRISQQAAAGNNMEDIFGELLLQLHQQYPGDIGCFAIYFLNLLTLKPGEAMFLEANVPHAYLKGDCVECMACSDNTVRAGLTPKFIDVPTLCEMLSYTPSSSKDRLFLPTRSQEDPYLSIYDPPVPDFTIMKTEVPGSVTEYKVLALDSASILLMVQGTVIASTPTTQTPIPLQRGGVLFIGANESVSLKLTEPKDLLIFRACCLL
row,SMILES,inhibition
1,Cc1oc2c(C)c(O)ccc2c(=O)c1-c1cnn(-c2ccccc2)c1,-14.8%
2,CC1(C)CC2(CC(c3ccccc3)Oc3cc(O)ccc32)NC(=O)N1 (stereo not drawn),2.6%
3,Cc1ccc(O)c(CNc2cccc3cccnc23)c1,34.8%
4,CCS(=O)(=O)c1ccc2oc(Nc3ccc(OC)cc3)nc2c1,-4.5%
5,CC(C(=O)N1CCCCC1)n1sc2ccccc2c1=O (stereo not drawn),-2.6%
6,CCCC(=O)OCCNc1cc(SCCC(=O)OC)c2nonc2c1[N+](=O)[O-],81.2% (active)
7,COC1=C(OC)C(=O)C(CCCCCCCCCCO)=C(C)C1=O,53.5% (active)
8,CCn1c(C)nc2cc(C(=O)OC(C(F)(F)C(F)F)C(F)(F)C(F)F)ccc21,18.2%
9,CCOc1ccc(-c2[nH]nc3c2C(c2ccc(O)cc2)C(C#N)=C(N)O3)cc1 (stereo not drawn),27.8%
10,CCOC(=O)c1sc(N)c(C(N)=O)c1C,64.3% (active)
11,CSc1ccc(/C=C/C(=O)c2ccc(NC(=O)Cc3ccccc3)cc2)cc1,15.3%
12,O=C(CCCc1c[nH]c2ccccc12)NCC1COc2ccccc2O1 (stereo not drawn),-0.7%
13,COCCN(C(=O)Cn1nnc2ccccc21)C(C(=O)NC1CCCC1)c1ccc(OC)cc1OC (stereo not drawn),-10.6%
14,CC(=O)c1c(C)[nH]c(C(=O)O)c1C,13.6%
15,O=C(CCCn1cnc([N+](=O)[O-])n1)Nc1ccc(Cl)cc1Cl,8.7%
16,CN(CC(=O)NC1CCCCCC1)S(=O)(=O)c1ccc2c(c1)n(C)c(=O)c(=O)n2C,2.1%
17,Oc1ccc(-c2csc(Nc3ncccn3)n2)cc1,-4.9%
18,O=C(C1CC1)N1N=C(C2CCCCC2)CC1(O)C(F)(F)F (stereo not drawn),6.9%
19,O=C(Nn1cnnc1)C1CCCN1S(=O)(=O)c1ccc(F)cc1 (stereo not drawn),-3.3%
20,Cc1nn(Cc2ccc(Cl)cc2)c(C)c1NC(=O)c1noc2c1CCCCC2,15.5%
21,COc1ccc(C(=O)C2CCCN(C(=O)c3cccs3)C2)cc1F (stereo not drawn),-2.9%
22,CCC(=O)Nc1cc2nn(-c3ccc(C)cc3)nc2cc1C,-2.8%
23,NC(=O)c1c(NC(=O)CCCn2cnc([N+](=O)[O-])n2)sc2c1CCCC2,55.6% (active)
24,CCOc1ccc(C(O)C(CN2CCOCC2)c2ccccc2)cc1 (stereo not drawn),-4.1%
25,COc1ccc(NC(=S)NNC(=O)c2nnn(-c3ccccc3)c2C)cc1,-2%

row,SMILES,inhibition
1,CCCCCCn1c(SCC(=O)OC)nc2c1c(=O)[nH]c(=O)n2C,54% (active)
2,COc1ccc2ccccc2c1/C=N/NC(=O)c1sc(N)c(C#N)c1C,12.9%
3,COc1ccc(C(=O)CNc2ccccc2CO)cc1,-10.5%
4,O=C(c1ccc([N+](=O)[O-])cc1)N1CCN(C(=O)c2ccco2)CC1,1.1%
5,Cn1c(-c2ccco2)n[nH]c1=S,-5%
6,CCOc1ccc(CCNC(=O)COC(=O)c2cccc(OC)c2O)cc1OCC,5.3%
7,N#Cc1nc(COc2ccccc2)oc1NCCCn1ccnc1,0.3%
8,N#CCCN(C(=O)CSc1ccc2c(c1)OCCO2)c1ccccc1,3.1%
9,CS(=O)(=O)N1CCN(C2CCN(Cc3ccccc3)CC2)CC1,-0.6%
10,CCc1ccc(NC(=O)c2cc(C)on2)cc1,6.1%
11,CN1CCc2c(C#N)c(N3CCCCC3)nc(NCc3ccccc3)c2C1,26.6%
12,Cc1ccc(C2CC(c3ccccc3)=NN2C(=S)Nc2ccccc2)o1 (stereo not drawn),53% (active)
13,Cc1ccc(-c2ccc(/C=N/N=C3/NC(=O)C(CC(=O)O)S3)o2)c([N+](=O)[O-])c1 (stereo not drawn),30.5%
14,Cc1ccccc1N1C(=O)CSC1=C(C#N)C#N,-15.3%
15,CN1CCC(N(C)C(=S)Nc2ccc(SC(F)F)cc2)CC1,-2%
16,COc1cc(N=C(N)N=C(N)N)cc(OC)c1,-0.7%
17,O=C(c1ccccc1)c1c(O)nc(-c2ccccc2)n(-c2ccccc2)c1=O,108% (active)
18,CCc1c(C)sc(NC(=O)C2CCCCC2C(=O)O)c1C(N)=O (stereo not drawn),72.1% (active)
19,Cc1nc([N+](=O)[O-])nn1C12CC3CC(CC(Cl)(C3)C1)C2,4.8%
20,C=CCn1c(SCc2c(F)cccc2Cl)nnc1-c1ccco1,-6.5%
21,COc1ccc(NS(=O)(=O)c2ccc(N3CCCC3)c(NC(=S)Nc3ccc(SC(F)F)cc3)c2)cc1,59% (active)
22,N#CCc1c(C#N)c(N)nc(N2CCN(c3ccc(F)cc3)CC2)c1C#N,2.2%
23,CC(C)(Cc1ccc(O)cc1)NC(=O)CC(=O)N=Nc1c(O)[nH]c2cc(Br)ccc12,51.6% (active)
24,CCOC(=O)Cc1csc(NC(=O)c2c(-c3ccccc3)noc2C)n1,2.9%
25,COc1ccc2c(c1)c(=O)c(C(=O)c1ccc(C)cc1)cn2CC(=O)Nc1ccc(F)cc1,3.6%

row,SMILES,inhibition
1,CCOC(=O)c1c(NC(=O)CCl)sc(C(=O)N(CC)CC)c1C,-11.1%
2,CC(=O)N1CCN(C(=S)c2ccc(-c3ccc(Cl)cc3)o2)CC1,63.9% (active)
3,Cc1oc2c(c1C(=O)c1ccccc1)C(=O)C(=O)c1ccccc1-2,73.6% (active)
4,CC(=O)Nc1cccc(C(=O)O)n1,6.7%
5,CC(C)(C)c1cc(=O)n(-c2ccccc2)[nH]1,64.7% (active)
6,O=C1C(=O)c2c(C(=O)c3ccccc3)coc2-c2ccccc21,73.4% (active)
7,Nc1ccc(N(CCO)CCO)cc1,4.7%
8,CCOc1cc(S(=O)(=O)N2CCCC2)ccc1Cl,-1.7%
9,CCCNC(=O)COC(=O)c1ccccc1OCC(=O)Nc1ccc(Br)cc1,-10.2%
10,N#CC(c1ccc(F)cc1)c1ccc(C(=O)c2ccc(F)cc2)cc1 (stereo not drawn),5.1%
11,O=C(CCn1c(=S)oc2ccccc21)Nc1cccc(F)c1,-10.5%
12,Cc1ccccc1NC(=S)Nc1cccc2cnccc12,60.5% (active)
13,COc1cc(CC(=O)OCC(=O)Nc2cc([N+](=O)[O-])ccc2F)cc(OC)c1OC,2.7%
14,CCCCCCn1c(=O)[nH]c2nc3cc(N)c(C)cc3nc2c1=O,35.2%
15,C=CCn1sc(N)c(C(=O)OCC)c1=S,-8%
16,CC(=O)Nc1nc(SCCCc2ccccc2)n[nH]1,-3.1%
17,CC(=O)Nc1ccc(C2=NN(Cc3nnc(-c4ccccc4)o3)C(=O)SC2)cc1,2.2%
18,Cc1cccc(N2C(=O)CC(Sc3ncn[nH]3)C2=O)c1 (stereo not drawn),34.7%
19,COc1ccc(NC(=O)c2cccc(S(=O)(=O)Nc3ccc(Br)cc3)c2)cn1,12.5%
20,COCCNC(=S)Nc1cccc2cnccc12,17.7%
21,Cc1ccccc1N(CC(=O)Nc1ccccc1C(=O)NCc1ccco1)S(=O)(=O)c1ccccc1,-11.7%
22,S=c1[nH]nc(-c2cccnc2)o1,-18.4%
23,Cc1cc(=O)n2[nH]c(-c3ccc(F)cc3)nc2n1,7.6%
24,Cc1nn(-c2ccccc2)c(Cl)c1C(=O)Nc1ccc(N2CCOCC2)cc1,-17.1%
25,CCOc1c(Cl)cc(CNc2ccc(S(N)(=O)=O)cc2)cc1OC,-1.5%

row,SMILES,inhibition
1,Nn1cnnc1N/N=C\c1ccc(-c2ccccc2[N+](=O)[O-])o1,82.5% (active)
2,CC1(C)CNc2cc(N)ccc2S1,82.8% (active)
3,Cc1ccc(N=C2CSC(=O)N2)cc1,8.6%
4,O=C(O)CCCN=Cc1c(O)c2ccccc2oc1=O,3.2%
5,Cc1cc2n(n1)SC(Nc1cccc3ccccc13)N2 (stereo not drawn),56.1% (active)
6,CCN(CC)S(=O)(=O)c1ccc(N2CCCC2)c(NS(=O)(=O)c2ccc(OC)cc2)c1,-1.6%
7,O=[N+]([O-])c1c(NCCCO)cc(N2CCN(Cc3ccc4c(c3)OCO4)CC2)c2nonc12,13%
8,COc1ccc(S(=O)(=O)n2nc(OC(C)=O)cc2N)cc1,-1.2%
9,CC(C)CCNC(=O)Cc1ccc(Nc2nc(=S)[nH]c3ccccc23)cc1,51.6% (active)
10,CCC(C)(C(=O)NC1CCCCC1)N(Cc1ccco1)C(=O)CC1NC(=O)NC1=O (stereo not drawn),8.4%
11,CCOC(=O)c1c(C)oc2ccc(O)cc12,8.3%
12,Oc1[nH]c2ccccc2c1C=NCC1CCCO1 (stereo not drawn),-2.9%
13,CC(C)CC(c1nnnn1CCc1ccccc1)N1CCN(C(=O)c2ccco2)CC1 (stereo not drawn),7.4%
14,CC(C)C(=O)Nc1cccc(C(=O)N2CCCCC2C)c1 (stereo not drawn),15.5%
15,COc1ccc(S(=O)(=O)/N=C2/C=CC(=O)C(C)=C2C)cc1,14.5%
16,Oc1ccc(/C=N/Nc2cc(N3CCCC3)nc(N3CCCC3)n2)cc1,32%
17,Cc1cccc(NC(=O)C(=O)NCCc2c[nH]c3ccccc23)c1C,12.5%
18,Cc1ccccc1-c1nnc(NC(=O)c2cc3ccccc3oc2=O)s1,-1.2%
19,Cc1ccc2sc(C)[n+](CCCS(=O)(=O)[O-])c2c1,-3%
20,CCc1cc(N2CCOCC2)cc2c1[nH]c1ccccc12,55.4% (active)
21,S=C(Nc1ccc(Cl)cc1)Nc1cccc2cnccc12,26.4%
22,COCCN(CCOC)S(=O)(=O)c1ccc(C(=O)Nc2nnc(COC)o2)cc1,-8.8%
23,Cc1cccc(N2C(=O)CC(SC(=Nc3ccccc3)Nc3ccccc3)C2=O)c1 (stereo not drawn),15.7%

# Reference: PubChem BioAssay AID1209 (Sanford-Burnham Center for Chemical Genomics, 2008)
